PubChem BioAssay (NCI)
Compounds without any hit were thinned out: in the full panel of roughly 83,000, 20% have a hit.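 In brief: 96-well plates, 48 h treatment, single concentration, percent growth endpoint.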 A number with no mark means an inactive call. Activity calls are given as the source filed them. How the source made its calls: active means growth percent below 10; inactive means the rest.

Assays:
Assay in all cases: NCI-60 one-dose screen, 48 h (100 = growth as untreated, 0 = no growth, -100 = all killed)
Conditions in all cases: 10 µM unless noted
HCT-15 colon = test system: HCT-15 colon
HT29 colon = test system: HT29 colon
SNB-75 CNS = test system: SNB-75 CNS
SNB-19 CNS = test system: SNB-19 CNS
U251 CNS = test system: U251 CNS
PC-3 prostate = test system: PC-3 prostate
SK-MEL-5 melanoma = test system: SK-MEL-5 melanoma
UACC-62 melanoma = test system: UACC-62 melanoma
LOX IMVI melanoma = test system: LOX IMVI melanoma
SK-MEL-28 melanoma = test system: SK-MEL-28 melanoma
SK-MEL-2 melanoma = test system: SK-MEL-2 melanoma
EKVX NSCLC = test system: EKVX NSCLC
SN12C renal = test system: SN12C renal
UO-31 renal = test system: UO-31 renal
TK-10 renal = test system: TK-10 renal
ACHN renal = test system: ACHN renal
CAKI-1 renal = test system: CAKI-1 renal
CCRF-CEM leukemia = test system: CCRF-CEM leukemia
MOLT-4 leukemia = test system: MOLT-4 leukemia

SMILES	growth (HCT-15 colon) [%]	growth (HT29 colon) [%]	growth (SNB-75 CNS) [%]	growth (SNB-19 CNS) [%]	growth (U251 CNS) [%]	growth (PC-3 prostate) [%]	growth (SK-MEL-5 melanoma) [%]	growth (UACC-62 melanoma)	growth (LOX IMVI melanoma) [%]	growth (SK-MEL-28 melanoma) [%]	growth (SK-MEL-2 melanoma)	growth (EKVX NSCLC) [%]	growth (SN12C renal) [%]	growth (UO-31 renal) [%]	growth (TK-10 renal) [%]	growth (ACHN renal) [%]	growth (CAKI-1 renal) [%]	growth (CCRF-CEM leukemia) [%]	growth (MOLT-4 leukemia) [%]
c1ccc2c(-c3nccs3)c[nH]c2c1	94.3	98.9	90.7	98.1	103	81.5	95.3	93.5%	99.7	100	112%	88.6	98.3	85.1	84.4	97.6	95.6	111	91.8
Nc1c(C(=O)Nc2cccc3cnccc23)sc2nc3c(cc12)C(=O)CCC3	70.9	79.9	88.5	66.6	95.7	75.9	47.6	43.1%	91.6	85.1	77.2%	91.6	89.2	81.8	104	101	77.8	64.6	102
COc1cc(C=O)ccc1OC1OC(COC(C)=O)C(OC(C)=O)C(OC(C)=O)C1OC(C)=O (stereo unspecified)	99.3	105	106	103	94.2	95.8	98.2	100%	103	110	98.6%	99.9	97.9	93.1	107	107	98.8	54.9	110
O=C(N/N=C/c1ccc(Oc2ccccc2)cc1)c1cnn2c1NC(c1ccccc1)C2 (stereo unspecified)	33.9	65.8	76.8	61	48.1	46.7	41.5	6.85% (active)	57.2	56.2	4.54% (active)	77.6	71.8	60.7	66.8	35.2	33.6	67.5	75.1
